High-throughput results deposited in PubChem by Fisher Drug Discovery Resource Center.
mcGAS RapidFire = inhibitors of Mus musculus cyclic GMP-AMP synthase, initial high-throughput assay, cell-free, RapidFire MS. Q8C6L5. recombinant mouse cGAS, cGAMP by RapidFire MS. inhibition, % at 12.5 µM. 130,000 tested, 0.18% active. AID 1259397, 2018;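 active = inhibition of cGAS enzyme activity at or above 60%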;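 also: enzyme stimulated by 45 bp dsDNA with ATP and GTP substrates; cGAMP share of summed cGAMP plus half ATP and half GTP signals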
Target sequence (Q8C6L5 whole entry, looked up): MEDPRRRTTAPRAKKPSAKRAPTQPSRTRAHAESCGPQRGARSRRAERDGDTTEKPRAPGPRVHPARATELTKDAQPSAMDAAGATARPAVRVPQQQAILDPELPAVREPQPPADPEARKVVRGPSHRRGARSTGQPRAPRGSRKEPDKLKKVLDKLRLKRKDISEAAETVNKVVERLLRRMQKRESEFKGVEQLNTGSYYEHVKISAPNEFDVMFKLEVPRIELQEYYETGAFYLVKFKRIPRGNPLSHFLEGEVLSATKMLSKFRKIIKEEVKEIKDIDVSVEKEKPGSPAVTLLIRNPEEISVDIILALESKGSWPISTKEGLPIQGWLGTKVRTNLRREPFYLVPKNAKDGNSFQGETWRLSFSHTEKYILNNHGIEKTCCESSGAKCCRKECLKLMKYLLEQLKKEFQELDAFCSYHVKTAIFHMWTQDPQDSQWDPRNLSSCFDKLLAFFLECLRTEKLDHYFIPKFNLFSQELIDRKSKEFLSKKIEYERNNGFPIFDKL
The depositor's hits bear a star; ! = not active in a repeat. The entries come from a sample that favours hits as a whole.

SMILES	mcGAS RapidFire
O=P(OCC(F)(F)F)(OCC(F)(F)F)N1CCOCC1	-20
CCCCc1ccc(NC2=NC(C)(C)CS2)cc1	-10
O=C(O)COc1ccc(Cl)cc1Cl	96*
Cc1cnn(CCC(=O)N2C[C@H](c3ccccc3)[C@@H]3[C@H]2C2CCN3CC2)c1	-5
O=C(O)COc1cc(Cl)c(Cl)cc1Cl	98*
CCOc1ccc(CN2CCN3CCN(C)C(=O)C3C2)cn1 (stereo not drawn)	-4
O=C(O)COc1ccccc1	7
COCCNC(=O)c1cnc(-c2cccc(C)c2)nc1N(C)C1CCN(C)CC1	2
Cc1nn(C)c(C)c1CC(=O)NC(C)Cc1cccc(Cl)c1 (stereo not drawn)	-8
CCN1CCN(Cc2csc3c2CCCC3)CC1	-4
O=C(Cc1ccccc1O)N1CCN(C/C=C/c2ccccc2)CC1	1
CCCN1C(=O)C2(Cc3cc([N+](=O)[O-])ccc3N3CCCCC32)C(=O)NC1=S (stereo not drawn)	1
CCCc1[nH][nH]c(=O)c1C1(O)C(=O)NC(=O)NC1=O	15
Oc1c(Cl)c(Cl)c(Cl)c(Cl)c1Cl	98*
O=c1c(O)c(-c2ccc(O)c(O)c2)oc2c(O)c(O)cc(O)c12	93*
c1cc2c(c(-c3cccc4[nH]ccc34)c1)CCNC2	1
O=C1CCCCCN1CC(=O)N1C[C@H](c2ccccc2)[C@@H]2[C@H]1C1CCN2CC1	-4
Clc1cccc(C2NCCc3[nH]cnc32)c1Cl (stereo not drawn)	0
COc1ccc(-c2noc(CNC(C)Cc3ccccn3)n2)cc1 (stereo not drawn)	-5
Fc1cccc(C2NCCc3[nH]cnc32)c1F (stereo not drawn)	-2
CCC(C)(C)C(=O)NC1CCSC1=O (stereo not drawn)	6
CN(C)C(CNCc1ccc2c(c1)OCCO2)c1cccc(F)c1 (stereo not drawn)	-9
CCC1CN(Cc2ccccc2)CCN1C(=O)COc1ccc(F)cc1 (stereo not drawn)	-5
CCCCCCC(C)OC(=O)COc1ccc(Cl)cc1Cl (stereo not drawn)	-8
CC(=O)OCC1=C(C(=O)O)N2C(=O)[C@@H](NC(=O)CCCC(N)C(=O)O)C2SC1 (stereo partly drawn)	73*!
SMILES	mcGAS RapidFire
COc1ccccc1-n1c(C(C)NCCc2ccccc2)nc2ccccc2c1=O (stereo not drawn)	-6
CN(CCc1ccc2c(c1)CCO2)Cc1cnccn1	-9
CCC(C)c1csc(C2CN3CCCC3CO2)n1 (stereo not drawn)	-8
O=C(O)c1[nH]ncc1CN1CCCC(C(=O)c2cccs2)C1 (stereo not drawn)	-7
O=P(OCC(F)(F)F)(OCC(F)(F)F)OCC(F)(F)F	-13
Oc1cc(Cl)ccc1Oc1ccc(Cl)cc1Cl	-18
CC(C)(C)C(=O)NC1CCSC1=O (stereo not drawn)	76*
O=C(O)c1ccccc1-c1c2cc(Br)c(=O)cc-2oc2[c]([Hg])c(O)c(Br)cc12	99*!
Fc1cc(Cl)ccc1C1NCCc2[nH]cnc21 (stereo not drawn)	0
CC(C)NNP(=S)(NNC(C)C)c1ccccc1	-5
